Laboratory results taken from the supplement of paper PMC10338343.
± gives the standard deviation. In all, about 8,200 sequences were measured (“pre-steady-state target cleavage rate”: median about 0.024, highest 2% from about 1.3 on). Many of the other results were omitted from the sample, so the highest values are more common in it than they were.

System: MIWI (PIWIL1) piRISC loaded with L1MC piRNA (30 nt)
Test: pre-steady-state target cleavage rate (min^-1); MIWI and MILI are mouse PIWI proteins and EfPiwi is from a freshwater sponge; tags in brackets are library labels; higher = faster piRNA-guided slicing of the target
Conditions: guide: L1MC piRNA 5'p-UAACUAAAUACUAUGCAAGCUGUAGGUCCU
Outline: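 Active affinity-purified piRISC carrying one synthetic guide (1 nM) was mixed with a transcribed, DNA-blocked target RNA library […] in HEPES–potassium acetate buffer at 33 °C for 0–8 or 0–960 min, with or without 500 nM GTSF1 partner protein. Uncleaved targets were then sequenced and normalised to depth and to weakly complementary targets. Three trials were pooled, and k3 was capped at 0.0001 min^-1. A burst-and-steady-state fit was applied to obtain the pre-steady-state cleavage rate.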

[1] = auxiliary factor: 500 nM mouse GTSF1
[2] = auxiliary factor: none (no GTSF1)
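Further: 1 nM active piRISC with 0.1 nM target library at 33 °C single turnover.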

Row | Sequence | pre-steady-state target cleavage rate [1] | pre-steady-state target cleavage rate [2]
1 | UCCAGCUACAGCUUGCAUAGUAAUUAGUUA | 0.475 ± 0.038 | 0.0163 ± 0.0027
2 | UCCACCUUACAGCUUGCAUAGUAUUUAGUUA | 1.03 ± 0.043 | 0.0654 ± 0.013
3 | UCCACCUAGAGCUUGCAUAGUAUUUAGAUA | 0.178 ± 0.032 | 0.00955 ± 0.0025
4 | AGCACCUACAGCUUGCAUAGUAUUUACUUA | 1.4 ± 0.24 | 
5 | AGGACCUACAACUUGCAUAGUAUUUAGUUA | 1.08 ± 0.031 | 0.0712 ± 0.011
6 | UCCUGGAUCAGCUUGCAUAGUAUUUAGUUUA | 1.64 ± 0.071 | 0.0415 ± 0.011
7 | AGGACCUACAGCAUGCAUAGUAUUUAGAAA | 0.577 ± 0.059 | 0.00715 ± 0.0031
8 | AGGAGCUACAGGUUGCAUAGUAUUUAGUUA | 1.17 ± 0.075 | 0.0502 ± 0.0084
9 | UGGACCUACAACUUGCAUAGUAUUUAGUUA | 1.5 ± 0.062 | 0.08 ± 0.013
10 | UCCUGCUUCAGCUUGCAUAGUAUUUAGUUA | 1.19 ± 0.051 | 0.0684 ± 0.012
11 | UCGACCUACAGCUAGGAUAGUAUUUAGUUA | 1.29 ± 0.064 | 0.00874 ± 0.0021
12 | UGCACCUACAGCUUGCAUAGUAUUUACUUA | 0.46 ± 0.056 | 0.0724 ± 0.017
13 | UCCACCUACUGCUUGCAAAGUAUUUAGUUA | 0.623 ± 0.025 | 0.0305 ± 0.0052
14 | UCCUCCUCAGCUUGCAUAGUAUUUAGUUA | 1.05 ± 0.027 | 0.0482 ± 0.009
15 | UGGACCUACAGCGUUGCAUAGUAUUUAGUUA | 1.33 ± 0.11 | 0.0647 ± 0.013
16 | UCGACCGACAGCUUGCAUAGUAUUUAGUUA | 1.41 ± 0.05 | 0.0741 ± 0.012
17 | UCCUGGAUGUCCUUGCAUAGUAGUUAGUUA | 0.00603 ± 0.0046 | 0.00268 ± 0.0023
18 | UCCUGGUUGAGCUUGCAUAGUAUUUAGAAA | 0.135 ± 0.024 | 0.00555 ± 0.0033
19 | UCCUGGAACACUUGCAUAGUAUUUAGUUA | 0.596 ± 0.032 | 0.0132 ± 0.0044
20 | UCCUGGAUCAGCUCUGCAUAGUAUUUAGUUA | 0.985 ± 0.054 | 0.0138 ± 0.0041
21 | AGGACCUACCAGCUUGCAUAGUAUUUAGUUA | 1.17 ± 0.069 | 0.0704 ± 0.014

Row | Sequence | pre-steady-state target cleavage rate [1] | pre-steady-state target cleavage rate [2]
22 | UCCUGCUAACAGCUUGCAUAGUAUUUAGUUA | 0.617 ± 0.052 | 0.0487 ± 0.0083
23 | UCCUGGAUGUGCUUGCAUAGUAUUUAGGUA | 0.0938 ± 0.016 | 0.0113 ± 0.0031
24 | UCGGACCUACAGCUUGCAUAGUAUUUAGUUA | 1.37 ± 0.097 | 0.0616 ± 0.01
25 | UCCUGGUACAGCUUGGAUAGUAUUUAGUAA | 0.421 ± 0.095 | 0.0149 ± 0.0041
26 | UGGACCUACAGCUUGCAUAGUAUUAAGUAA | 0.335 ± 0.037 | 0.0164 ± 0.0052
27 | UCCUGGUACAGCAUGCAUAGUAUUUAGUAA | 0.377 ± 0.04 | 0.00875 ± 0.0024
28 | UCCUGGAACAGCUUGCAUAGCUAUUUAGUUA | 0.0102 ± 0.0047 | 
29 | UCCUGGUACAGCUUGCAUAGUUUUUAGAUA | 0.136 ± 0.043 | 0.00988 ± 0.0027
30 | UCCUGGAUGAGCUUGCUUAGUAUUUACUUA | 0.254 ± 0.042 | 0.0202 ± 0.005
31 | UGGACCUACAGCUUGCAUAGUAUUUAGCUUA | 0.316 ± 0.023 | 0.0288 ± 0.0059
32 | UCGACCUACAGCUUCAUAGUAUUUAGUUA | 1.14 ± 0.042 | 0.0128 ± 0.0025
33 | UCCUGCUACAGCAUGCAUAGUAUUUAGUAA | 0.655 ± 0.063 | 0.00614 ± 0.0024
34 | UCGACCUAUCAGCUUGCAUAGUAUUUAGUUA | 1.61 ± 0.06 | 0.0851 ± 0.018
35 | UCCUCCUACAGCCUGCAUAGUAUUUAGUUA | 1.18 ± 0.038 | 0.056 ± 0.0094
36 | UCCACCUACAGCUUGGAAAGUAUUUAGUUA | 1.01 ± 0.03 | 0.00576 ± 0.0018
37 | AGGACCUACACGAUGCAUAGUAUUUACAAA | 0.19 ± 0.025 | 
38 | UCCACGUACAGCUUGCAAAGUAUUUAGUUA | 1.19 ± 0.054 | 0.0439 ± 0.009
39 | UCCUGCUACAGCUAGGAUAGUAUUUAGUUA | 1.15 ± 0.12 | 0.006 ± 0.0018
40 | UCCACCAUCAGCUUGCAUAGUAUUUAGUAA | 0.68 ± 0.029 | 0.0248 ± 0.0047
41 | UCCUGGAUGUCGAACGUAUGAUUUUAGUUA | < 0.0001 | 
42 | AGGUCCUUCAGCUUGCAUAGUAUUUAGUUA | 1.42 ± 0.05 | 0.0947 ± 0.018

Row | Sequence | pre-steady-state target cleavage rate [1] | pre-steady-state target cleavage rate [2]
43 | UCCUGGAUGAGCUUGCAAAGUAUUAAGUUA | 0.331 ± 0.035 | 0.00974 ± 0.0037
44 | UCCUGGAUGAGCUUGCAAAGUAUUUUGUUA | 0.267 ± 0.029 | 0.0136 ± 0.0037
45 | AGGACCUACAGCUUGGCAUAGUAUUUAGUUA | 1.17 ± 0.17 | 0.0407 ± 0.0099
46 | UCCUGCUACAGCUUGCAUAGUAAUUUCAAA | 0.278 ± 0.074 | 
47 | UCCACCUACACGUUGCAUAGUAUUUUCAAA | 0.22 ± 0.036 | 
48 | UCGACCAACAGCUUGCUUAGUAUUUAGUUA | 1.47 ± 0.05 | 0.0416 ± 0.0081
49 | UGGACCUACAGCUUGCAUAGUAUUAGUUA | 0.172 ± 0.032 | 0.00299 ± 0.0019
50 | UCGACCUACAGCAUGCAUAGUAUUUAGAUA | 0.538 ± 0.041 | 0.0119 ± 0.004
51 | UCCACGAACAGCUUGCAUAGUAUUUAGAAA | 0.328 ± 0.039 | 0.00702 ± 0.0022
52 | AGGACCUACAGCUUGCAUAGUAUAUUAGUUA | 1.18 ± 0.097 | 0.0609 ± 0.015
53 | UCCAGCUACACCUUGCAUAGUAUUUAGUUA | 0.797 ± 0.034 | 0.0443 ± 0.0068
54 | UGGCACCUACAGCUUGCAUAGUAUUUAGUUA | 2.2 ± 0.89 | 
55 | UCCUCCAACAGCUUGCAAAGUAUUUAGUUA | 1.16 ± 0.043 | 0.0397 ± 0.0099
56 | UCCACCUACUGCUUGCAUAGUAUUUAGUUA | 0.697 ± 0.027 | 0.0467 ± 0.0067
57 | UCCUGGAUGUCGAUGCAUAGUAUUUGAGUUA | 0.0114 ± 0.0044 | 
58 | UCCUGCUACAGCUUGCAUAUUAUUUAGUUA | 1.31 ± 0.066 | 0.0449 ± 0.0088
59 | AGGACCUUCAGCUUGCAAAGUAUUUAGUUA | 1.3 ± 0.051 | 0.0464 ± 0.0089
60 | UCCUGGAUCAGCUUGCAUAGUAUUAUGUAA | 0.0189 ± 0.0065 | 0.00377 ± 0.0026
61 | UGGACCUUCAGCUUGGAUAGUAUUUAGUUA | 1.59 ± 0.068 | 0.0597 ± 0.011
